For 20 compounds, growth inhibition results are on record in PubChem BioAssay (NCI).

The nature of experiment [1]: NCI Yeast Anticancer Drug Screen. Data for the rad50 strain (AID 155).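 Also: 0% = growth of vehicle-only cultures of the same strain.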 The settings on record: S. cerevisiae rad50 strain growth inhibition; at 50.0 µM; stronger effect = higher value. Summed up:
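Compounds were tested on a yeast strain with an engineered DNA damage repair alteration; the reported value is growth inhibition normalised to vehicle treatment.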

Experiment [2] in a line: NCI Yeast Anticancer Drug Screen. Data for the mec2-1 strain (AID 157). Conditions: S. cerevisiae mec2-1 strain, at 50.0 µM, stronger effect = higher value. The method in brief:
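Growth inhibition is read against vehicle-treated controls after compound exposure of the mec2-1 yeast strain, which is defective in DNA damage repair or cell cycle control.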

The nature of experiment [3]: NCI Yeast Anticancer Drug Screen. Data for the sgs1 mgt1 strain (AID 161).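 Also: 0% = growth of cultures given vehicle only.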 The settings on record: S. cerevisiae sgs1 mgt1 strain, at 50.0 µM, stronger effect = higher value. The method in brief: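 Percent growth inhibition was derived by comparing compound-exposed mutant yeast with vehicle-exposed cultures. The strain carries alterations in DNA damage repair.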
The nature of experiment [4]: NCI Yeast Anticancer Drug Screen. Data for the cln2 rad14 strain (AID 165).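 Also: 0% = growth equal to vehicle treated cultures.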 Conditions: S. cerevisiae cln2 rad14 strain, at 50.0 µM, stronger effect = higher value. Summed up: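 Growth inhibition, relative to vehicle-treated controls, is the read-out. The test organism is a yeast strain with defined genetic alterations, cln2 rad14.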
A short description of experiment [5]: NCI Yeast Anticancer Drug Screen. Data for the bub3 strain (AID 167). The settings on record: S. cerevisiae bub3 mutant strain, at 50.0 µM, stronger effect = higher value. The method in brief: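 Growth of a checkpoint-deficient yeast mutant is measured after compound exposure. Values represent inhibition relative to vehicle.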
Experiment [6] can be described thus: NCI Yeast Anticancer Drug Screen. Data for the mlh1 rad18 strain (AID 175). The settings on record: S. cerevisiae mlh1 rad18 strain growth inhibition; at 50.0 µM; stronger effect = higher value. The method in brief: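 Cells of a genetically altered yeast strain, deficient in DNA damage repair, were treated with compound. Their growth was then compared with that of vehicle-treated cultures to give inhibition.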

This is part of a sample that, as a whole, favours compounds with a hit. Of some 79,000 tested, about 15% had one in any assay. Unmarked numbers belong to inactive results. Activity calls are given as the source filed them. Rule as the data show it: active = growth inhibition above about 70%; inactive = the rest.

In the case of `C=CCCCCCCCCC(=O)Nc1cc(Cl)ccc1C`, the growth inhibition in experiment [1] was -0.25%; in experiment [2], -5%; in experiment [3], -10.4%; in experiment [4], -22.9%; in experiment [5], -10.8%; in experiment [6], -2.7%.

As to `Clc1ccc(N[P+](c2ccccc2)(c2ccccc2)c2ccccc2)cc1.[Cl][Fe]([Cl])([Cl])[Cl]`, the growth inhibition was 39.3% in experiment [1]; 12% in experiment [2]; 45.4% in experiment [3]; 5% in experiment [4]; 5.8% in experiment [5]; 17.8% in experiment [6].

For `COC(=O)c1c(C(=O)Nc2ccc(Cl)cc2)c(C)n(NC(N)=O)c1C`, the growth inhibition is -6.45% in experiment [1]; 8.8% in experiment [2]; 6.9% in experiment [3]; -45.5% in experiment [4]; 1.15% in experiment [5]; 3.95% in experiment [6].

As for `O=C1NN2CCN=C2c2ccccc21`, the growth inhibition in experiment [1] is -60.5%; in experiment [2] it was -30%; in experiment [3] it was -22.7%; in experiment [4], -16.4%; in experiment [5] it was -6.5%; in experiment [6], -16.4%.

As to `CCOC(=O)NC(=O)c1cn(CCN2CCN(C(=O)CCCCCCCCCCC(=O)N3CCN(CCn4cc(C(=O)NC(=O)OCC)c(=O)[nH]c4=O)CC3)CC2)c(=O)[nH]c1=O`, the growth inhibition in experiment [1] is 16.4%; in experiment [2], 4.15%; in experiment [3], 11.2%; in experiment [4] it was -1.35%; in experiment [5] it was -3.45%; in experiment [6] it was 8.55%.

With `CC1OC(c2ccc(Cl)cc2Cl)OC1C` (stereo not given), the growth inhibition is 6.45% in experiment [1]; -0.9% in experiment [2]; 2.65% in experiment [3]; 0.7% in experiment [4]; 0.95% in experiment [5]; 1.5% in experiment [6].

Take `CC1CCC2(C)CCC3(C)C(=CCC4C5(C)CCC(O)C(C)(C)C5CCC43C)C2C1C` (stereo not given) (tested in a mixture with another compound): the growth inhibition was 23.8% in experiment [1]; -20.8% in experiment [2]; 9.95% in experiment [3]; -5.8% in experiment [4]; 0.6% in experiment [5]; 17.1% in experiment [6].

On to `COC(=O)/C(=N\N)C(C(=O)C(=O)Nc1cc(Cl)ccc1Cl)c1nc2ccc([N+](=O)[O-])cc2[nH]c1=O` (stereo not given), for which the growth inhibition in experiment [1] is 13.1%; in experiment [2], 6.6%; in experiment [3] it was -6.15%; in experiment [4] it was -20.2%; in experiment [5], 25.9%; in experiment [6] it was 12.7%.

With `CC(C)=CCc1c(O)ccc(C(=O)[C@H]2C(c3ccc(O)cc3O)CC(C)=C[C@@H]2c2c(O)cc(O)c3c(=O)c(CC=C(C)C)c(-c4ccc(O)cc4O)oc23)c1O` (stereo not given in full), the growth inhibition is 88.4% (active) in experiment [1]; 90% (active) in experiment [2]; 92% (active) in experiment [3]; 89% (active) in experiment [4]; 90.2% (active) in experiment [5]; 89.8% (active) in experiment [6].

Take `c1ccc(C2=NOCC3(c4ccccc4)OC23)cc1` (stereo not given): the growth inhibition in experiment [1] is 7.85%; in experiment [2], 11.8%; in experiment [3], 20.7%; in experiment [4] it was -14.8%; in experiment [5], 14.2%; in experiment [6] it was 11.3%.

In the case of `COc1ccc(-c2c(C#N)c(N)n(C3OCC(O)C(O)C3O)c(=S)c2C#N)cc1` (stereo not given), the growth inhibition is -33.6% in experiment [1]; -6.5% in experiment [2]; -15.3% in experiment [3]; -37.8% in experiment [4]; -1.9% in experiment [5]; 3.4% in experiment [6].

Take `N#CNC1=NC(N)C(c2nc3ccccc3[nH]2)=C(CCCC(=O)Nc2cccc([N+](=O)[O-])c2)N1` (stereo not given): the growth inhibition in experiment [1] was 17.1%; in experiment [2], 17.1%; in experiment [3] it was 5.45%; in experiment [4], 25.9%; in experiment [5] it was 35.9%; in experiment [6], 5.65%.

Regarding `N=C1C=Cc2ccccc2/C1=N/N=c1/ccccn1O`, the growth inhibition in experiment [1] is 72.2% (active); in experiment [2], 91.6% (active); in experiment [3] it was 73.5% (active); in experiment [4], 51.7%; in experiment [5], 98.3% (active); in experiment [6], 78.2% (active).

On to `CC(=O)OC(Cc1ccc2ccccc2n1)(C(F)(F)F)C(F)(F)F`, for which the growth inhibition is -17.6% in experiment [1]; -16.1% in experiment [2]; -8.05% in experiment [3]; 6.2% in experiment [4]; 5.5% in experiment [5]; -24.5% in experiment [6].

`O=C(NCCCN1CCCCCC1)C(c1ccccc1)C1CCCCC1` (stereo not given): the growth inhibition is 25.3% in experiment [1]; -16.4% in experiment [2]; 49.4% in experiment [3]; 13.9% in experiment [4]; 14.6% in experiment [5]; 36.1% in experiment [6].

As for `S=C(NCc1cccnc1)Nc1ccc(Cl)c(Cl)c1`, the growth inhibition in experiment [1] is 26.8%; in experiment [2], 13.3%; in experiment [3], 27.9%; in experiment [4], 5.85%; in experiment [5], 27.6%; in experiment [6], 13.7%.

For the compound `O=C1N(c2ccccc2)C(=O)C2(SC=NN2Cc2ccccc2)N1c1ccccc1` (stereo not given), the growth inhibition was -7% in experiment [1]; 2% in experiment [2]; -18.6% in experiment [3]; 8.2% in experiment [4]; 11.8% in experiment [5]; 10.7% in experiment [6].

In the case of `O=C(O)c1ccccc1NCn1c(=S)sc2ccccc21`, the growth inhibition in experiment [1] was 63%; in experiment [2], 45.8%; in experiment [3], 60.6%; in experiment [4], 5.5%; in experiment [5], 43.8%; in experiment [6], 53.9%.

Regarding `O=C1c2ccccc2C(=CC=C2c3ccccc3Sc3ccccc32)c2ccccc21`, the growth inhibition was 11.9% in experiment [1]; 25.9% in experiment [2]; -35% in experiment [3]; 9.55% in experiment [4]; 24.2% in experiment [5]; -5.75% in experiment [6].

For `c1ccc(CNC(c2ccccc2)C(NCc2ccccc2)c2ccccc2)cc1` (stereo not given), the growth inhibition was -7.35% in experiment [1]; -0.75% in experiment [2]; -14.3% in experiment [3]; -38.4% in experiment [4]; 6.15% in experiment [5]; 10.2% in experiment [6].
